The entries come from a sample that favours hits as a whole.
Giardia FBPA inh: inhibitors of Giardia lamblia fructose-1,6-bisphosphate aldolase. purified Giardia FBPA. AID 2451. hit rate 0.71% among 290,000. Potency, µM (series often up to 59.6 µM), without a hit: at the highest dose activity, negative = inhibition, hits mostly inhibitors; note: potency is the fitted concentration of half-maximal effect; % is set by controls: 0 for no effect and ±100 for the full control effect; nearly all actives have a fitted effect of over 55% in size
Target sequence (A8B2U2 whole entry, looked up): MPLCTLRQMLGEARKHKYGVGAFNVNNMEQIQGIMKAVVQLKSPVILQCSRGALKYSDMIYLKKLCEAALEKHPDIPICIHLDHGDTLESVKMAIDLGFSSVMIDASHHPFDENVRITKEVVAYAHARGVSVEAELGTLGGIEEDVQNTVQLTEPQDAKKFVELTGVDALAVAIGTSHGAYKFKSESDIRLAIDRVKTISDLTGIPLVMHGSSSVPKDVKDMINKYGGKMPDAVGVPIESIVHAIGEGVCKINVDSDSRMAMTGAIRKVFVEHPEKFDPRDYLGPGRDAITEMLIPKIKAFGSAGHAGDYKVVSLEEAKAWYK
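Giardia FBPA (40 nM reagent) was preincubated 10 min at RT with compound (up to 57.5 uM final), then substrate plus GAPDH/TPI/NAD/arsenate coupling system with diaphorase/resazurin was added; resorufin fluorescence (525/598 nm) was read after 20 min.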
LmPK inh: inhibitors of Leishmania mexicana pyruvate kinase | hit rate 0.37% among 290,000 | Potency, µM (top dose mostly 57.5 µM), for inactives: top-dose activity change, negative = inhibition, usual class: inhibitors | purified LmPK, Kinase-Glo ATP luminescence, 1 h | Q27686; note: potency is the fitted concentration of half-maximal effect; % is set by controls: 0 for no effect and ±100 for the full control effect
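Kinase-Glo luminescence read after 1 h RT reaction of 0.1 nM LmPK with 0.5 mM PEP and 0.1 mM ADP. Activity scaled between uninhibited and enzyme-free controls.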
Shiga inhibitor: inhibitors of Shiga toxin in Vero cells | Vero cells, Shiga toxin protein synthesis inhibition reporter | AID 2315 | inhibition, % at 38.7 µM | hit rate 9.2% among 290,000; in the data active = inhibition mostly above about 28%, no sharp cut-off; inactive = mostly below about 43%; note: 0% is about no effect
CHX counter: counter-screen for Shiga toxin inhibitors: cycloheximide protein synthesis inhibition; max response, %; hit rate 12% among 300,000; cell reporter, cycloheximide protein synthesis inhibition counterscreen; in the data active = max response mostly above about 13%, no sharp cut-off; inactive = mostly below about 14%; note: read at 38.3 µM for the half of the compounds with a filed dose; 0% is about no effect
Tb PYK inh: blocks Trypanosoma brucei pyruvate kinase; Q57TT1; Potency, µM (series often up to 76.8 µM), for the others: at the top dose activity, negative = inhibition, actives largely listed as inhibitors; hit rate 0.12% among 410,000; TbPYK enzyme, Kinase-Glo Plus ATP luminescence, 45 min; note: potency is the fitted concentration of half-maximal effect; % is set by controls: 0 for no effect and ±100 for the full control effect; nearly all actives have a fitted effect of over 50% in size
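Readout: single end-point luminescence (Kinase-Glo Plus, 10 min). Reaction conditions were TbPYK/substrate plus 130 uM ADP, 45 min at RT, pH 7.2 TEA buffer. No-enzyme wells served as controls, and data were normalized before concentration-response fitting.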
Sm TGR block: blocks Schistosoma mansoni thioredoxin glutathione reductase. purified TGR, DTNB reduction, TNB absorbance 405 nm. Potency, µM (doses to about 114 µM), for inactives: at the top dose activity change, negative = inhibition, most hits filed as inhibitors. hit rate 3% among 360,000. AID 485364; note: potency is the fitted concentration of half-maximal effect; % is set by controls: 0 for no effect and ±100 for the full control effect; nearly all actives have a fitted effect of over 60% in size
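First, TGR (20 nM dispensed) and NADPH were mixed with compound. Second, a 15 min room-temperature incubation followed. Third, further NADPH and then DTNB were added to start the reaction. Finally, TNB absorbance was monitored kinetically.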
An asterisk follows results filed as active; ? = inconclusive; . = no result shown; + = active, no number; [ ] = dose if it differs, or a comment. Unless noted, calls come from the whole dose curve; as a rule, active = well fitted curve in the direction sought with a large enough effect; inconclusive = small, poorly fitted or top-dose-only effect, or another doubt; inactive = no such curve, though single readings can be large; an effect the other way counts as inactive or inconclusive.

SMILES	Giardia FBPA inh	LmPK inh	Shiga inhibitor	CHX counter	Tb PYK inh	Sm TGR block
O=C1CC(C(=O)Nc2ccc(Br)cc2)C2(CCCC2)O1 (configuration not stated)	8%	-2%	-4	-4	.	-11%
CCCOC(=O)c1ccc(NC(=O)Cc2csc(C)n2)cc1	.	.	.	.	2%	-3%
COc1ccc2c(c1OC)C(=O)N1c3ccccc3SC21 (configuration not stated)	20%	-4%	54*	35*	-20%	-2%
COC(=O)c1ccccc1NC(=O)Cn1cc(S(=O)(=O)Cc2ccccc2F)c2ccccc21	.	.	.	.	-14%[15.4 µM]	-1%
COc1ccc(NS(=O)(=O)c2ccc(Br)cc2)cn1	-8%	-3%	-3	-5	2%	7%
O=C(N/N=C/c1cccnc1)c1ccccc1Br	2%	4%	47	12	-13%	?
CCCC/C=C/[C@H](C)[C@@](C)(COC(=O)c1ccc(Br)cc1)Cc1ccccc1	4%	.	4	16	.	.
CCc1ccc(CN(C)C(=O)C2CCC(=O)N(CC3CCCCC3)C2)cc1 (configuration not stated)	-15%	-3%	11	38*	-14%	1%
O=C(COc1ccc(Br)cc1Cl)Nn1cnnc1	17%	-2%	-4	-6	3%	1%
O=C(NCCc1ccccc1)c1n[nH]c(=O)c2ccccc12	1%	7%	26	27*	1%	0%
C=CCN1C(=O)c2ccc(C(=O)N(CCOC)c3c(N)n(CCCC)c(=O)[nH]c3=O)cc2C1=O	.	.	.	.	-9%	-8%
CCOc1ccc(NC(=O)CSc2nc(-c3cccc(Cl)c3)nc3c2Cc2c(CO)cnc(C)c2O3)cc1	.	.	.	.	1%	?
CCCc1nn(C)c(C(=O)Nc2cccc3ccccc23)c1Cl	-4%	-1%	36*	12	1%	-7%
CSc1ccccc1C(=O)NCc1ccccc1C	7%	0%	-4	0	0%	.
COc1cccc(C2=Nn3c(nnc3-c3ccc(OC)c(OC)c3)SC2)c1	1%	.	7	3	.	.
CCCCCCCSc1nsc(N)n1	-4%	-1%	65*	3	-15%	2%
Cc1ccc(S(=O)(=O)NNc2ccccc2)c(C)c1	?	15%	12	10	?	40µM*
O=C(NCC1CCCO1)c1cc(-c2ccccc2)on1 (configuration not stated)	2%	-11%	129*	40*	-8%	7%
CCN1CCN(Cc2ccc(NC(=O)Nc3ccc(SC)cc3)cc2)CC1	7%	-1%	58*	44*	1%	6%
Cc1cc2ccccn2c1C(=O)c1ccc([N+](=O)[O-])o1	-10%	-4%	23	34*	1%	?
CCc1ccc(CCC(=O)N2CCN(S(=O)(=O)c3sc(C(=O)O)c(C)c3C(=O)O)CC2)cc1	.	.	.	.	-4%	.
COc1ccc(-c2cc(C(=O)NN)n(-c3ccccc3)n2)cc1	5%	1%	78*	25*	-15%	-10%
CC(NC(=O)COC(=O)CCN1C(=O)C2CC=CCC2C1=O)c1ccc(Br)cc1 (configuration not stated)	.	.	.	.	-18%	5%
CCN(Cc1ccccc1)C(=O)Cn1c(=O)n(-c2cccc(C)c2)c(=O)c2c1c1cc(C)ccc1n2C	.	.	.	.	4%	0%
Cc1ccc[n+](CC(=O)c2ccc(-c3ccccc3)cc2)c1	2%	-5%	-9	-1	-14%	-6%
SMILES	Giardia FBPA inh	LmPK inh	Shiga inhibitor	CHX counter	Tb PYK inh	Sm TGR block
Cc1ccc2cc3c(N)c(C(=O)N4CC(=O)Nc5ccccc54)sc3nc2c1	-10%	5%	3	4	.	-3%
Cc1nc(NC(=O)c2ccccc2)sc1C	-11%	-19%	.	27*	-4%	0%
Cc1ccc(OCC(=O)Nc2ccon2)c([N+](=O)[O-])c1	.	-6%	84*	42*	1%	?
Cc1ccccc1CN1CCN(c2nc3ccccc3s2)CC1	6%	-1%	63*	51*	-10%	7%
CCn1cc(Br)c(C(=O)Nc2ccc(F)c(Cl)c2)n1	1%	-3%	73*	54*	-12%	-9%
Oc1cccc(C=NCc2ccccc2)c1	3%	2%	-17	-3	16%	3%
CS(=O)(=O)Nc1cccc(-c2nc(NCc3ccccc3)c3ccccc3n2)c1	-4%	.	.	.	.	.
O=C(Cn1nnc2ccccc21)c1ccc([N+](=O)[O-])cc1	-2%	2%	13	5	1%	-22%
Cn1c(SCC(=O)c2ccc3c(c2)OCCO3)nnc1C1CC1	-1%	1%	44*	18*	-10%	?
CN(c1ccc(C(=O)NCCSC(C)(C)C)cc1)S(=O)(=O)c1ccccc1	-5%	8%	28	11*	15%	10%
O=C(C1CCN(S(=O)(=O)Cc2ccccc2)CC1)N1CCN(c2cccc(C(F)(F)F)c2)CC1	.	.	.	.	0%	-15%
COc1ccccc1-c1noc(-c2ccccc2C(=O)Nc2ccccc2)n1	1%	12%	-7	-5	3%	-6%
Nc1nccc(-c2ccc3noc(-c4ccc(Cl)cc4)c3c2)n1	.	.	.	.	0%	.
NS(=O)(=O)c1ccc(NC(=S)NC2CC2)cc1	?	2%	-7	-2	2%	.
O=C(N/N=C/c1cccnc1)c1cccs1	-4%	-9%	75*	38*	-7%	16%
CC(CCc1ccco1)NC(=O)Cn1ncc2c1-c1ccccc1OC2 (configuration not stated)	-3%	0%	14	-2	-7%	50µM*
COc1cccc(-c2ccc3c(N)c(C(=O)c4ccc(F)cc4)sc3n2)c1	.	.	.	.	-1%	7%
O=C1c2sc3nc4c(c(=O)n3c2C(=O)N1c1ccccc1)CCC4	0%	-23%	47*	6	-12%	18µM*
Cc1ccc(N(C)C(=O)c2sc3nc4n(c(=O)c3c2C)CCCC4)cc1C	.	.	.	.	-4%	-15%
COc1ccccc1OCCSc1nc(N)cc(N)n1	1%	0%	+	22	-6%	3%
CCOc1ccc(NC(=O)N2CCC(NC(=O)C(Cc3ccccc3OC)NC(C)=O)CC2)cc1 (configuration not stated)	1%	-2%	-12	4	-3%	-10%

Source: PubChem
